Source: PubChem BioAssay
Activity calls are given as the source filed them.

How the values were obtained:
[1] = tested on: Human papillomavirus type 1a protein E7 (residues 44-93); test: HPV1a E7 fragment binders on microarrays, primary screen, biochemical, small-molecule microarray, residues 44-93, 635 nm fluorescence (AID 1108); conditions: small-molecule microarray binding, fluorescence 635 nm; higher = more signal;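 note: E7 fragment applied at 1 µg/mL in TBST for 1 h at 4 C; score combines spot fluorescence with its signal to noise ratio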
[2] = modulators of HCV replicon luciferase signal, primary screen, HCV replication inhibitor project, Huh7 cells, luciferase reporter (AID 1109); conditions: 48 h, higher = more signal;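 note: huh7 hepatoma cells harbouring a luciferase neomycin HCV replicon reporter; luciferase luminescence as measure of HCV replicon replication; test concentration not given here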
[3] = biological target: Left-right determination factor 2 (Homo sapiens) (UniProt O00292); test: LEFTY2 binders on small-molecule microarrays, primary screen, biochemical, small-molecule microarray, 635 nm fluorescence scan (AID 1110); conditions: LEFTY2 binding, higher = more signal
[4] = biological target: Calmodulin-1 (Homo sapiens) (UniProt P0DP23); test: CALM1 binders on microarrays, EGTA buffer, profiling panel, biochemical, small-molecule microarray, Cy5-labelled CALM1 (AID 1111); conditions: Cy5-CALM1 binding fluorescence, higher = more signal;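 note: labelled calmodulin applied in Tris saline Tween buffer holding calcium plus EGTA and DTT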
[5] = biological target: Calmodulin-1 (Homo sapiens) (UniProt P0DP23); test: calcium-bound CALM1 binders on microarrays, profiling panel, artefact control for SMM control-protein annotation, biochemical, small-molecule microarray, Cy5-labelled CALM1, plus calcium (AID 1112); conditions: Cy5-CALM1 binding fluorescence, higher = more signal;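 note: score merges spot fluorescence with signal to noise from triplicate slides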
[6] = small-molecule microarray binders of probe aWnt5a, primary screen, biochemical, biotinylated probe, 635/667 nm fluorescence (AID 1113); conditions: higher = more signal;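 note: score merges 667 nm fluorescence intensity with signal-to-noise per printed feature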
[7] = small-molecule microarray binders of probe aShh, primary screen, biochemical, biotinylated probe, 635/667 nm fluorescence (AID 1114); conditions: higher = more signal;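 note: probe is biotin-labelled aShh protein from a stem cell growth factor screen; measures binding of labelled protein to compounds printed on the slide; score merges feature fluorescence at 667 nm with signal-to-noise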
[8] = small-molecule microarray binders of probe aNog, primary screen, biochemical, biotinylated probe, 635/667 nm fluorescence (AID 1115); conditions: higher = more signal;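 note: probe is biotinylated aNog protein used at 0.15 µg/mL for 1 h at 4 C; z-score combines 667 nm fluorescence of each spot with its signal to noise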
[9] = biological target: Torsin-1A-interacting protein 1 (Homo sapiens) (UniProt Q5JTV8); test: LAP1 binders from COS7 cell lysate, primary screen, small-molecule microarray, 635/667 nm fluorescence (AID 1116); conditions: COS7-hLAP1 lysate binding, 635 nm fluorescence, higher = more signal
[10] = biological target: Alpha-bungarotoxin (Bungarus multicinctus) (UniProt P60615); test: alpha-bungarotoxin binders on microarray, profiling panel, artefact control for SMM control protein annotation, biochemical, small-molecule microarray, Alexa647 label, 635/667 nm fluorescence (AID 1117); conditions: alpha-BTX-A647 binding fluorescence, higher = more signal
Albumin (Bos taurus) = Albumin (Bos taurus) (UniProt P02769); test: bovine serum albumin binders on microarray, profiling panel, artefact control for SMM control protein annotation, biochemical, small-molecule microarray, Alexa647 label, 635/667 nm fluorescence (AID 1118); conditions: BSA-A647 binding, fluorescence 635 nm, higher = more signal;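 note: score merges 667 nm emission intensity and signal-to-noise per printed compound spot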
[11] = small-molecule microarray binders of probe aXIP, primary screen, biochemical, NeuroSMM set, 635/667 nm fluorescence (AID 1119); conditions: higher = more signal, called active from +8 up or from −8 down;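 note: probe is the protein aXip251-270 applied at 1 µg/mL to compound-printed slides; binding of probe to printed compounds measured as 667 nm fluorescence plus signal to noise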
[12] = small-molecule binders of probe aNOTCH3, primary screen, biochemical, small-molecule microarray, 635/667 nm fluorescence (AID 1120); conditions: higher = more signal;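 note: probe is a biotin-tagged antibody raised against NOTCH3 rather than NOTCH3 protein; score merges spot fluorescence near 667 nm with spot signal to noise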
[13] = small-molecule binders of probe aNOTCH2, primary screen, biochemical, small-molecule microarray, 635/667 nm fluorescence (AID 1121); conditions: higher = more signal;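 note: score merges feature fluorescence read at 667 nm with its signal to noise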
[14] = biological target: Carbonic anhydrase 2 (Homo sapiens) (UniProt P00918); test: CAII small-molecule binders, profiling panel, biochemical, small-molecule microarray, Alexa647-labelled CAII (AID 1122); conditions: CAII-A647 binding fluorescence, higher = more signal
[15] = COS7 lysate on small-molecule microarray, probe aHis, 635 nm (AID 1123); conditions: COS7 cell lysate, fluorescence, higher = more signal;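 note: z-score combines 667nm fluorescence intensity with signal-to-noise per printed compound spot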
[16] = compound binding in COS7 lysate, probe aLAP1, primary screen, cell lysate, small-molecule microarray (AID 1124); conditions: probe aLAP1, fluorescence, higher = more signal;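 note: lysate comes from COS7 cells expressing LAP1 and is applied at 0.3 µg/mL; score merges spot fluorescence near 667 nm with signal-to-noise over triplicate slides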
Sam68 (KHDRBS1) = test: Sam68 small-molecule binders, primary screen, biochemical, small-molecule microarray, 635 nm fluorescence (AID 1125); conditions: small-molecule microarray binding, higher = more signal;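 note: score merges 667 nm channel intensity with signal to noise over triplicate slides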
[17] = tested on: Chordin-like protein 2 (CHRDL2); test: CHRDL2 small-molecule binders, primary screen, biochemical, small-molecule microarray, 635 nm fluorescence (AID 1126); conditions: small-molecule microarray binding, fluorescence 635 nm; higher = more signal;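 note: printed compound slides probed with Chrdl2 protein at 4 µg/mL for 1 h at 4 C; score merges 667 nm emission intensity with signal to noise over three replicate slides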
[18] = biological target: Concanavalin-A (Canavalia ensiformis) (UniProt P02866); test: ConA small-molecule binders, primary screen, artefact control for SMM control protein annotation, biochemical, small-molecule microarray, Alexa647 label, 635 nm (AID 1127); conditions: ConA-A647 binding fluorescence, higher = more signal;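 note: z combines 667 nm emission intensity with signal-to-noise across three replicate slides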
Chain of Concanavalin-A (Canavalia ensiformis) (P02866 whole entry, looked up): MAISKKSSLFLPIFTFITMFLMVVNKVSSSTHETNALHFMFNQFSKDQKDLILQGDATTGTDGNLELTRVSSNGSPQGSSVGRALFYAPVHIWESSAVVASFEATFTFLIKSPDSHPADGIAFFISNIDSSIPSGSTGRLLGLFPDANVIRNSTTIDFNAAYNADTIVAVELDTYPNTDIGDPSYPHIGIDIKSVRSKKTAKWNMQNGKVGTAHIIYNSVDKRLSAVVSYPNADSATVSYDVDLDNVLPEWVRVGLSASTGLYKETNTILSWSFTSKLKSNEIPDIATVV

Chain of Left-right determination factor 2 (Homo sapiens) (O00292 whole entry, looked up): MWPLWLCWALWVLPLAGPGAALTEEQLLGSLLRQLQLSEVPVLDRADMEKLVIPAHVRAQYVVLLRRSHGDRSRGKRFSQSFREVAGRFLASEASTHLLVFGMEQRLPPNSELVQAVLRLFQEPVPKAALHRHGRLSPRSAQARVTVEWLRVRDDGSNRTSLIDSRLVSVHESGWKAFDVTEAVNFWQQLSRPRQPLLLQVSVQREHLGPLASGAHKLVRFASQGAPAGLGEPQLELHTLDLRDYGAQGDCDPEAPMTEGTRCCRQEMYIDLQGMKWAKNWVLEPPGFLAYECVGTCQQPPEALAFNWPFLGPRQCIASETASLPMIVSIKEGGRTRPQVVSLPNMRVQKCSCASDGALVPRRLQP
Chain of Torsin-1A-interacting protein 1 (Homo sapiens) (Q5JTV8 whole entry, looked up): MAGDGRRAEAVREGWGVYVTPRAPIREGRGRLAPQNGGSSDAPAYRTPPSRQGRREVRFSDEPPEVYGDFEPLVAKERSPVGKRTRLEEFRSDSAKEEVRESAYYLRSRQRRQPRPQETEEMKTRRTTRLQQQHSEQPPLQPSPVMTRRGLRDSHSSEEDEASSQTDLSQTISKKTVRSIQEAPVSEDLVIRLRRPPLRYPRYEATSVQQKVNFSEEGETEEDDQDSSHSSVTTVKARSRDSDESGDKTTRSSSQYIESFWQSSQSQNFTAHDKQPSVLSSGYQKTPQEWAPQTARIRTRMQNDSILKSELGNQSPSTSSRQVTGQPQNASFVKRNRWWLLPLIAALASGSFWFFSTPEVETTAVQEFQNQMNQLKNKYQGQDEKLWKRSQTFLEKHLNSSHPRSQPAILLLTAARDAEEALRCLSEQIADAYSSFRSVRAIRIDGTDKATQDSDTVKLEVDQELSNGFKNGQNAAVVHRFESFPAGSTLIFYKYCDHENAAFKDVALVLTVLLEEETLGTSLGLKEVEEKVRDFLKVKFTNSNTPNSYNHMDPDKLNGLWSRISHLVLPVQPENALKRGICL
Chain of Albumin (Bos taurus) (P02769 whole entry, looked up): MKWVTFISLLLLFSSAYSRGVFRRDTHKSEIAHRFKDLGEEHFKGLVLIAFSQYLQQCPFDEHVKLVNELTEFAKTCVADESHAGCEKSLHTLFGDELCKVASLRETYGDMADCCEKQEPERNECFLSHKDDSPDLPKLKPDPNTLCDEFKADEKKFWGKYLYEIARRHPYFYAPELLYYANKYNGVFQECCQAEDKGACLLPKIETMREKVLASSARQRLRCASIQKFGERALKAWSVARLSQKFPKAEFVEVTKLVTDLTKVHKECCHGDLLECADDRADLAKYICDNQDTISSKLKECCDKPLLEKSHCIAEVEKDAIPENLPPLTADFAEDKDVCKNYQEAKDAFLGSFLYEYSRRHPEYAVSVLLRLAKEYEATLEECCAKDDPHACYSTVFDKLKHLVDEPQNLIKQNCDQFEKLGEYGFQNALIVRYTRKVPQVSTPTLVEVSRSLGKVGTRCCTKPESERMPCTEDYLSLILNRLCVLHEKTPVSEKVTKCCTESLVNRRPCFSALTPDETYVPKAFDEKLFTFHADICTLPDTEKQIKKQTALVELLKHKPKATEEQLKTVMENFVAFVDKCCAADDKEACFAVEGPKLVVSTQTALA
Chain of Alpha-bungarotoxin (Bungarus multicinctus) (P60615 whole entry, looked up): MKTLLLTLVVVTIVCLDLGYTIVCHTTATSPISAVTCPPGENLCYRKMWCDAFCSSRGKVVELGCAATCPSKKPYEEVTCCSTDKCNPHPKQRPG

| SMILES | composite z-score [1] | z-score [2] | composite z-score [3] | composite z-score [4] | composite z-score [5] | composite z-score [6] | composite z-score [7] | composite z-score [8] | composite z-score [9] | composite z-score [10] | composite z-score (Albumin (Bos taurus)) | composite Z-score [11] | composite z-score [12] | composite z-score [13] | composite z-score [14] | composite z-score [15] | composite z-score [16] | composite z-score (Sam68 (KHDRBS1)) | composite z-score [17] | composite z-score [18] |
| --- | --- | --- | --- | --- | --- | --- | --- | --- | --- | --- | --- | --- | --- | --- | --- | --- | --- | --- | --- | --- |
| C[C@]1(C(=O)NCCN2CCOCC2)c2ccccc2C(=O)N(Cc2ccc(OC(F)(F)F)cc2)[C@H]1c1ccc(CO)cc1 | 1.44 | -0.705 | -1.24 | 0.084 | -0.0325 | -0.252 | -0.503 | -0.313 | 0.836 | 0.396 | 0.723 | 0.456 (inactive) | -0.154 | -0.0966 | 0.627 | 2.43 | 0.345 | 0.217 | -1.15 | 0.392 |
| CCOC(=O)C1=CC[C@@H](c2ccccc2C(F)(F)F)N(S(=O)(=O)c2ccc(C)cc2)C1 | 0.648 | -2.98 | 0.613 | 2.07 | 1.07 | 0.274 | 0.584 | -0.395 | 1.5 | 1.49 | 0.959 | 0.917 (inactive) | 0.694 | 0.311 | 0.411 | 1.57 | 0.95 | 1.1 | -0.41 | 1.13 |
| COc1cc(CO)cc(I)c1O[C@H]1C=C(C(=O)NCCO)C[C@@H](N(CC2CCCCC2)C(=O)c2ccc(C(F)(F)F)cc2)[C@@H]1O | 1.15 | -1.54 | 0.402 | 0.0208 | -0.21 | -0.087 | -0.2 | -0.144 | 0.465 | -0.8 | 0.388 | 0.527 (inactive) | -0.0921 | -0.147 | 0.055 | 0.461 | 0.621 | 1.27 | 0.398 | 0.352 |
| Cc1ccc(S[C@]2(C(=O)NCC(F)(F)F)CC(=O)N(Cc3ccccc3)[C@@H]2c2ccc(CO)cc2)cc1 | -0.341 | -1.54 | -1.73 | -0.23 | 0.526 | -0.169 | -0.268 | -0.186 | 0.122 | -0.0421 | -0.597 | 0.363 (inactive) | -0.115 | -0.119 | 0.699 | 0.973 | -0.0477 | 0.619 | -1.23 | -0.643 |
| Cc1ccc(S[C@]2(C(=O)NC(C)C)CC(=O)N(C3Cc4ccccc4C3)[C@@H]2c2ccc(CO)cc2I)cc1 | -0.803 | -2.19 | -2.04 | -0.625 | -1.08 | -0.596 | -0.291 | -1.12 | -0.664 | -0.365 | -0.25 | 0.0777 (inactive) | -0.641 | -0.359 | 0.825 | 3.04 | 0.387 | 0.318 | 0.02 | -0.181 |
| COc1ccccc1CN1C(=O)c2ccccc2[C@](Cc2ccccc2I)(C(=O)NC(C)C)[C@@H]1c1ccc(CO)cc1 | 1.46 | -2.22 | 0.242 | 0.704 | 0.0649 | -0.0455 | 0.131 | -0.402 | 0.855 | 1.41 | 0.894 | 0.338 (inactive) | 0.101 | -0.123 | 0.131 | 2.39 | 0.226 | 1.3 | 0.286 | 1.16 |
